This is part of a sample that, as a whole, favours compounds with a hit. Of some 83,000 tested, about 20% had one in any assay.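 Method: cells in 96-well plates; compound added at one concentration; 48 h incubation; percent growth measured; values under 10 scored active.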 Unmarked numbers belong to inactive results. The source made the active and inactive calls.

Our source for the growth values is PubChem BioAssay (NCI).

What all share (assay): NCI-60 one-dose screen, 48 h (100 = growth as untreated, 0 = no growth, -100 = all killed)
Common to all, as to conditions: 10 µM unless noted

Test [1] has as its system HCT-15 colon.
The test system of test [2] is HT29 colon.
Test [3] concerns SNB-75 CNS.
Test [4] relates to SNB-19 CNS.
The subject of test [5] is U251 CNS.
For test [6], the system named is PC-3 prostate.
For test [7], the system named is SK-MEL-5 melanoma.
Test [8] relates to UACC-62 melanoma.
In test [9] the test system is LOX IMVI melanoma.
The test system of test [10] is SK-MEL-28 melanoma.
In test [11] the test system is SK-MEL-2 melanoma.
The subject of test [12] is EKVX NSCLC.
In test [13] the test system is SN12C renal.
Test [14] has as its system UO-31 renal.
The subject of test [15] is TK-10 renal.
Test [16] relates to ACHN renal.
Test [17] concerns CAKI-1 renal.
Test [18] deals with A498 renal.
The test system of test [19] is CCRF-CEM leukemia.
Test [20] deals with MOLT-4 leukemia.

On to `O=C1/C(=C/c2ccc(C(F)(F)F)cc2)COc2ccc(O)cc21`, for which the growth in [1] is 40.6%; in test [2], 44.2%; in test [3] it was 81.1%; in [4], 85.3%; in test [5], 52.3%; in [6] it was 70.3%. The growth was 97.4% in [7]; 80.2% in test [8]; 2.9% (active) in test [9]; 100% in [10]; 99.7% in test [11]; 96.3% in test [12]. Moreover, the growth was 69.3% in test [13]; 44.8% in [14]; 99.2% in test [15]; 91.3% in test [16]; 71.9% in test [17]; 109% in test [18]. Further, the figures for the growth in test [19] and in test [20] were 3.29% (active) and 4.15% (active), respectively.
On to `COc1cc2cc(NCc3ccc(OC(F)F)cc3)nc(C)c2cc1OC`, for which the growth is 59.9% in test [1]; 25.7% in [2]; 88.1% in test [3]; 66.2% in [4]; 62.3% in test [5]; 64.5% in [6]. Besides, the growth in [7] was 68.3%; in test [8], 47%; in test [9], 27.7%; in [10] it was 72.7%; in test [11] it was 79.8%; in test [12], 75.6%. Also, the growth in [13] is 62.6%; in [14], 38.6%; in test [15], 54.1%; in [16], 69.5%; in [17], 51.5%; in [18], 30.5%. In addition, the growth in test [19] was 68.9%; in test [20], 63.3%.
Turning to `Cc1cc2nc(-c3c(-c4ccc(F)cc4)nc4sccn34)[nH]c2cc1C`, the growth in [1] was 93%; in test [2], 96.3%; in test [3], 105%; in [4], 96.1%; in [5], 95.4%; in [6], 90.5%. Further, the growth is 86.3% in test [7]; 89% in test [8]; 88.8% in test [9]; 95.2% in [10]; 100% in test [11]; 103% in test [12]. Moreover, the growth in test [13] is 98.6%; in test [14] it was 78.6%; in test [15], 86%; in test [16], 93.6%; in test [17], 89.9%; in [18], 89.2%. Further, the results for the growth in test [19] and in test [20] were 90.1% and 83.4%, respectively.
Consider `O=C(OC[C@@H]1CO1)c1cccc2c(=O)c3ccccc3[nH]c12`, for which the growth is -5.09% (active) in test [1]; -7.33% (active) in [2]; -88.2% (active) in test [3]; -7.9% (active) in test [4]; -15.7% (active) in test [5]; -21.1% (active) in [6]. Moreover, the growth is -90.9% (active) in test [7]; -89.2% (active) in test [8]; -78.1% (active) in test [9]; -62.6% (active) in test [10]; -70.8% (active) in [11]; -16.8% (active) in test [12]. In addition, the growth in test [13] was -46.9% (active); in test [14], -20.7% (active); in test [15], -6.41% (active); in test [16], -41.2% (active); in [17], -13.2% (active); in test [18] it was -44.4% (active). Further, the growth in test [19] was 2.83% (active); in test [20], 1.32% (active).
As for `COc1ccccc1NC(=O)c1ccc(/C=C/C(=O)c2nccn2C)cc1`, the growth in test [1] was -30.3% (active); in test [2], -52.6% (active); in test [3], -3.01% (active); in test [4], -84.3% (active); in [5], -74.6% (active); in test [6], -49.4% (active). The growth in test [7] is -97.1% (active); in [8] it was -60.6% (active); in test [9] it was -82.5% (active); in test [10] it was -45.9% (active); in [11], -27.4% (active); in test [12], -12.2% (active). The growth in test [13] is -80.4% (active); in [14] it was -94.5% (active); in test [15], -45.6% (active); in test [16], -100% (active); in [17] it was -38.7% (active); in [18] it was -39.8% (active). The growth was -11.6% (active) in test [19] and 0.601% (active) in [20].
As for `COc1ccc(OC)c(-c2cn3nc(-c4c[nH]c5ccc(Br)cc45)sc3n2)c1`, the growth is 24.6% in test [1]; 10% in test [2]; 45% in test [3]; 75.4% in test [4]; 36.9% in [5]; 40.9% in test [6]. Moreover, the growth in test [7] is 75.3%; in test [8], 50.1%; in test [9], -50.5% (active); in test [10], 59.5%; in test [11], 86.3%; in test [12] it was 36.9%. Besides, the growth is 44.2% in [13]; 45% in test [14]; 62% in test [15]; 38.8% in test [16]; 29.7% in test [17]; 86.1% in test [18]. In addition, the growth in test [19] is 32.8%; in test [20], 48.8%.
With `O=C1/C(=C/c2ccccc2)CN(C(=O)c2cccnc2)C/C1=C\c1ccccc1`, the growth was -5.39% (active) in test [1]; -34% (active) in test [2]; 81.6% in [3]; 6.39% (active) in test [4]; -23.8% (active) in test [5]; -17.6% (active) in test [6]. The growth in test [7] is -39.1% (active); in test [8], -46.2% (active); in test [9], -84% (active); in [10], -9.39% (active); in test [11] it was 89.6%; in test [12], 30.2%. Also, the growth in test [13] was 6.72% (active); in test [14] it was -54.5% (active); in [15], 20.7%; in test [16], -15.7% (active); in [17] it was 5.87% (active); in test [18], 65.3%. Besides, the growth in test [19] is -15% (active); in [20] it was 0.998% (active).
